From the supplement of paper PMC4840960
Where a name gives a salt, the structure may show the parent alone. ± gives the standard deviation of the averaged measurements.

Tests used:
[1] = tested on: E18 rat cortical neuron-glia co-culture; experiment: fiber score / MBP score (myelination specific beyond OL differentiation) (ratio); higher = more myelination-specific MBP alignment; settings: treatment time: 8 days (DIV5-DIV13)
Summary of the method: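 Papain-dissociated primary E18 rat cortical co-cultures, plated at 20,000 cells/well on poly-d-lysine/laminin 96-well plates, were exposed to library compounds at 1 or 5 µM in myelination medium between DIV5 and DIV13. Following fixation in 4 % paraformaldehyde, cultures were stained for MBP, Olig2 and DAPI, and four 10X fields per well were analysed in duplicate wells. Values are the ratio of fiber score (continuous MBP fiber length per Olig2+ nucleus) to MBP score (thresholded MBP area × intensity per Olig2+ nucleus).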

[2] = tested on: E18 rat cortical neuron-glia co-culture; experiment: myelination (MBP fiber length per Olig2+ nucleus), % of 1 µM DAPT response (DMSO = 0) (% of DAPT); higher = more myelination, active = 50 or more; settings: treatment time: 8 days (DIV5-DIV13)
Summary of the method: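 Myelination, expressed as continuous straight MBP fiber length per Olig2+ nucleus, was normalised to 0.1 % DMSO as 0 and a 1 µM positive control as 100. The cultures were primary E18 rat cortical co-cultures dissociated with papain and plated at 20,000 cells/well on poly-d-lysine/laminin-coated 96-well plates. They received library compounds at 1 or 5 µM in myelination medium between DIV5 and DIV13. Analysis covered four 10X fields per well in duplicate wells after 4 % paraformaldehyde fixation and immunostaining for MBP and Olig2 with DAPI.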

Row | Compound | fiber score / MBP score ([1]; 1 µM) | fiber score / MBP score ([1]; 5 µM) | myelination ([2]; 1 µM) | myelination ([2]; 5 µM)
1 | COc1cc(C(=O)NS(=O)(=O)c2ccccc2C)ccc1Cc1cn(C)c2ccc(NC(=O)OC3CCCC3)cc12 [Zafirlukast] | 0.627 | 0.714 | -12.3 (inactive) | -4.26 (inactive)
2 | Cc1ccc(N(CC2=NCCN2)c2cccc(O)c2)cc1 [Phentolamine] | 0.701 | 0.56 | -21.8 (inactive) | -26.1 (inactive)
3 | C#C[C@]1(O)CC[C@H]2[C@@H]3CCc4cc(O)ccc4[C@H]3CC[C@@]21C [Ethinyl Estradiol] | 0.608 | 0.958 | -18.3 (inactive) | 159
4 | Cc1ccc(NC(=O)c2ccc(CN3CCN(C)CC3)cc2)cc1Nc1nccc(-c2cccnc2)n1 [Imatinib mesylate] | 0.424 | 0.773 | -5.16 (inactive) | 37.1 (inactive)
5 | Cc1nnc(SCC2=C(C(=O)O)N3C(=O)[C@@H](NC(=O)Cn4cnnn4)[C@H]3SC2)s1 [Cefazolin] | 0.798 | 1.19 | -6.67 (inactive) | 6.84 (inactive)
6 | CC(CCc1ccccc1)NCC(O)c1ccc(O)c(C(N)=O)c1 (configuration not stated) [Labetalol] | 0.511 | 0.693 | -16.1 (inactive) | -9.26 (inactive)
7 | CNS(=O)(=O)Cc1ccc2[nH]cc(CCN(C)C)c2c1 [Sumatriptan] | 0.873 | 0.861 | -5.51 (inactive) | -5.9 (inactive)
8 | O=c1cnn([C@@H]2O[C@H](CO)[C@@H](O)[C@H]2O)c(=O)[nH]1 [Azauridine] | 0.944 | 0.453 | -6.45 (inactive) | -26.1 (inactive)
9 | CN1CCCC(n2nc(Cc3ccc(Cl)cc3)c3ccccc3c2=O)CC1 (configuration not stated) [Azelastine] | 0.861 | 0.855 | -2.34 (inactive) | -2.84 (inactive)
10 | NC(Cc1cc(I)c(Oc2cc(I)c(O)c(I)c2)c(I)c1)C(=O)O (configuration not stated) [Thyroxine] | 0.768 | 1.19 | -4.45 (inactive) | 32 (inactive)
11 | CNCCCN1c2ccccc2CCc2ccccc21 [Desipramine] | 0.74 | 0.549 | -14.9 (inactive) | -13.3 (inactive)
12 | CN(C)[C@@H]1C(O)=C(C(N)=O)C(=O)[C@@]2(O)C(O)=C3C(=O)c4c(O)ccc(Cl)c4[C@@H](O)[C@H]3C[C@@H]12 [Demeclocycline] | 0.946 | 0.666 | -3.29 (inactive) | -12.1 (inactive)
13 | Nc1ncnc2c1ncn2[C@@H]1O[C@H](CO)[C@@H](O)[C@H]1O [Adenosine] | 1.08 | 0.875 | -4.96 (inactive) | -4.36 (inactive)
14 | C/C=C1\[C@H]2C=C(C)C[C@]1(N)c1ccc(=O)[nH]c1C2 [Huperzine A] | 1.07 | 0.872 | 8.16 (inactive) | -5.77 (inactive)
15 | COC(=O)CCc1ccc(OCC(O)CNC(C)C)cc1 (configuration not stated) [Esmolol] | 1.07 | 0.988 | 2.16 (inactive) | -0.768 (inactive)
16 | O=C1CN2Cc3c(ccc(Cl)c3Cl)N=C2N1 [Anagrelide hydrochloride] | 0.9 | 0.706 | -1.07 (inactive) | -10 (inactive)
17 | CC(C)(C)NCC(O)c1cc(O)cc(O)c1 (configuration not stated) [Terbutaline] | 0.31 | 0.251 | -15.9 (inactive) | -16.6 (inactive)
18 | CC(C(=O)O)c1cccc(C(=O)c2ccccc2)c1 (configuration not stated) [Ketoprofen] | 0.813 | 0.972 | -5.15 (inactive) | -3.55 (inactive)
19 | CC1CCN(CCCC(=O)c2ccc(F)cc2)CC1 [Melperone hydrochloride] | 0.816 | 0.519 | -4.39 (inactive) | -12.5 (inactive)
20 | Cc1cccc(C)c1OCC(C)N (configuration not stated) [Mexiletine] | 0.887 | 0.965 | 8.19 (inactive) | 8.07 (inactive)
21 | CN1CCN(CCCN2c3ccccc3Sc3ccc(Cl)cc32)CC1 [Prochlorperazine] | 0.297 | 1.56 | -45.4 (inactive) | -29.6 (inactive)
22 | C[N+]1(C)CCC(OC(=O)C(O)(c2ccccc2)C2CCCC2)C1 (configuration not stated) [Glycopyrrolate] | 0.689 ± 0.14 | 0.888 ± 0.085 | -12.1 (inactive) | -2.31 (inactive)
23 | CC1(C)S[C@@H]2[C@H](NC(=O)[C@H](N)c3ccccc3)C(=O)N2[C@H]1C(=O)O [Ampicillin] | 0.301 | 0.192 | -16.3 (inactive) | -18.9 (inactive)
24 | C[C@H]1[C@H](OC(=O)CCC(=O)O)O[C@@H]2O[C@@]3(C)CC[C@H]4[C@H](C)CC[C@@H]1[C@@]24OO3 [Artesunate] | 0.652 | 1.2 | -34.4 (inactive) | 189
25 | Nc1ccc2cn[nH]c2c1 [6-Aminoindazole] | 0.529 | 0.815 | -12.7 (inactive) | -11.1 (inactive)
26 | COc1cc(C)nc(-n2nc(C)cc2OC)n1 [Epirizole] | 0.549 | 0.623 | -20.5 (inactive) | -13.2 (inactive)
27 | C[n+]1ccccc1C=NO [Pralidoxime] | 0.884 | 1.12 | -7.49 (inactive) | 1.41 (inactive)

Row | Compound | fiber score / MBP score ([1]; 1 µM) | fiber score / MBP score ([1]; 5 µM) | myelination ([2]; 1 µM) | myelination ([2]; 5 µM)
28 | Cn1cnc([N+](=O)[O-])c1Sc1ncnc2[nH]cnc12 [Azathioprine] | 0.762 | 0.822 | -10.3 (inactive) | -32.9 (inactive)
29 | C[C@H]1C[C@H]2[C@@H]3CCC4=CC(=O)C=C[C@]4(C)[C@@]3(Cl)[C@@H](O)C[C@]2(C)[C@@]1(O)C(=O)CO [Beclomethasone] | 0.828 ± 0.36 | 0.822 ± 0.021 | -2.48 (inactive) | -7.92 (inactive)
30 | O=C(NCCO[N+](=O)[O-])c1cccnc1 [Nicorandil] | 0.852 | 1.17 | -8.12 (inactive) | -1.77 (inactive)
31 | CC(C)(C)NCC(O)c1ccc(O)c(CO)c1 (configuration not stated) [Albuterol] | 0.654 | 0.789 | -29.6 (inactive) | -17.3 (inactive)
32 | NS(=O)(=O)c1cc2c(cc1C(F)(F)F)NC(Cc1ccccc1)NS2(=O)=O (configuration not stated) [Bendroflumethiazide] | 0.474 | 0.559 | -24.6 (inactive) | -27.7 (inactive)
33 | CC1=C(/C=C/C(C)=C/C=C/C(C)=C\C(=O)O)C(C)(C)CCC1 [Isotretinoin] | 0.294 | 0.414 | -16.1 (inactive) | -11.8 (inactive)
34 | C=CC1=C(C(=O)O)N2C(=O)[C@@H](NC(=O)/C(=N\O)c3csc(N)n3)[C@H]2SC1 [Cefdinir] | 0.926 | 0.824 | 1.23 (inactive) | -0.0683 (inactive)
35 | CC(C)[C@H]1CC[C@H](C(=O)N[C@H](Cc2ccccc2)C(=O)O)CC1 [Nateglinide] | 0.796 | 0.739 | -12.6 (inactive) | -10.9 (inactive)
36 | COc1ccc(C(=O)NCc2ccc(OCCN(C)C)cc2)cc1OC [Itopride] | 0.63 | 0.693 | -10.9 (inactive) | -10.7 (inactive)
37 | CC(C)(C)NC[C@H](O)COc1nsnc1N1CCOCC1 [Timolol] | 0.869 | 1.02 | -4.47 (inactive) | -1.56 (inactive)
38 | O=C1CN(/N=C/c2ccc(-c3ccc([N+](=O)[O-])cc3)o2)C(=O)N1 [Dantrolene sodium salt dihydrate] | 0.33 | 0.372 | -11.8 (inactive) | -14.2 (inactive)
39 | O=C(O)CCNC(=O)c1ccc(/N=N/c2ccc(O)c(C(=O)O)c2)cc1 [Balsalazide] | 0.862 | 0.833 | -5.47 (inactive) | -9.22 (inactive)
40 | COc1nc(C)nc(Cl)c1NC1=NCCN1 [Moxonidine] | 0.758 | 0.82 | -10.8 (inactive) | -21.6 (inactive)
41 | Clc1ccccc1CN1CCc2sccc2C1 [Ticlopidine] | 0.477 | 0.662 | -18.3 (inactive) | -14.2 (inactive)
42 | Nc1ccn([C@@H]2CS[C@H](CO)O2)c(=O)n1 [Lamivudine] | 0.832 ± 0.033 | 0.619 ± 0.073 | -7.54 (inactive) | -12.3 (inactive)
43 | c1ccc2c(CC3=NCCN3)cccc2c1 [Naphazoline] | 1.1 | 1.06 | 13.7 (inactive) | 14 (inactive)
44 | C#C[C@]1(O)CC[C@H]2[C@@H]3CCC4=Cc5oncc5C[C@]4(C)[C@H]3CC[C@@]21C [Danazol] | 0.577 | 0.557 | -20.4 (inactive) | -24.3 (inactive)
45 | Fc1cncnc1 [5-fluoropyrimidine] | 0.595 | 0.899 | -17.3 (inactive) | 4.98 (inactive)
46 | O=C(O)c1cccnc1 [Niacin] | 1.05 | 0.998 | 9.03 (inactive) | 7.38 (inactive)
47 | C[C@@H]1C[C@H]2[C@@H]3C[C@H](F)C4=CC(=O)C=C[C@]4(C)[C@@]3(F)[C@@H](O)C[C@]2(C)[C@@]1(O)C(=O)SCF [Fluticasone] | 0.729 | 0.694 | -47.4 (inactive) | -24.8 (inactive)
48 | CC(C(O)c1ccc(O)cc1)N1CCC(Cc2ccccc2)CC1 (configuration not stated) [Ifenprodil] | 0.348 | 0.136 | -70.3 (inactive) | -83.6 (inactive)
49 | CC(=O)/N=c1/sc(S(N)(=O)=O)nn1C [Methazolamide] | 0.875 | 0.672 | -8.24 (inactive) | -24.1 (inactive)
50 | OC(Cn1cncn1)(Cn1cncn1)c1ccc(F)cc1F [Fluconazole] | 0.906 | 0.784 | 5.01 (inactive) | -19.9 (inactive)
51 | COc1cc2nc(N3CCN(C(=O)C4COc5ccccc5O4)CC3)nc(N)c2cc1OC (configuration not stated) [Doxazosin] | 0.727 | 0.531 | -45.2 (inactive) | -54.3 (inactive)
52 | O=c1[nH]c(=O)n([C@H]2C[C@H](O)[C@@H](CO)O2)cc1F [Floxuridine] | 1.49 | 1.71 | 286 | 367 (active)
53 | Nc1c2c(nc3ccccc13)CCCC2 [Tacrine] | 0.655 | 0.566 | -9.65 (inactive) | -14.9 (inactive)
